This is a sample that favours compounds with a hit; in the whole collection about 2.8% have one here.
JMJD2C inh: inhibitors of human GASC-1 (JMJD2C) demethylase; Q9H3R0; GST-JMJD2C(1-420) H3K9me3 demethylation, DELFIA europium; inhibition, % at 2.35 µM; actives 0.069% (n = 330,000); AID 2099;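 active = more than half of a compound's replicate wells show inhibition beyond 50%, single wells judged on their own value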;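 note: signal counts dimethyl H3K9 product captured on neutravidin plate; 0% = median of DMSO wells and 100% = 0.3 times that DMSO median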
Target sequence (Q9H3R0 1-420 limits assumed): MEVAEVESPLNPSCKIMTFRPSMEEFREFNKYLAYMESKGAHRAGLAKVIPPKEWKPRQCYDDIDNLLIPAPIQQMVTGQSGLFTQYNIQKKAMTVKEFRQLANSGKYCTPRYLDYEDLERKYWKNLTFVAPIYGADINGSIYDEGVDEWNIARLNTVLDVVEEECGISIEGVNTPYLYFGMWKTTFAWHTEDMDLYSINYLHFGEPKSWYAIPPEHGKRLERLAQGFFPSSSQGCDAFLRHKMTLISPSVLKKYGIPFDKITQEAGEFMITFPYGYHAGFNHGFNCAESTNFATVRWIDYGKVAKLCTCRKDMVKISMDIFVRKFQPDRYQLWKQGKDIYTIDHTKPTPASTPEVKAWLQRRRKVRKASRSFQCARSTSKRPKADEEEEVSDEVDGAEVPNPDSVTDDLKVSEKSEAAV
PG9 binder: small molecules binding HIV-1 gp120 antibody PG9 | TR-FRET gp120-PG9 antibody binding | inhibition, % at 6.7 µM | actives 0.43% (n = 360,000) | AID 624416; in the data active = inhibition above about 8.5%
NR1D1 modulator: Rev-erb alpha (human) modulation; P20393; Rev-erbα–FITC-DNA binding, fluorescence polarization, 90 min; activity, % at 10 µM; actives 0.79% (n = 370,000);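 active = activity above about 14%, limit read from the data; passing the limit was not always enough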;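 note: 0% = DMSO wells with 35 nM protein and 100% = DMSO wells with 750 nM protein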
PP5 primary: blocks human protein phosphatase 5 activity; P53041; purified PP5c, OMFP substrate fluorescence; inhibition, % at 6.7 µM; actives 0.18% (n = 320,000); AID 1987;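 active = inhibition above the campaign's mean inhibition across all tested compounds plus 3 SD, cut at about 9.5% in these data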;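 note: 0% = DMSO only and 100% = 100 µM cantharidin control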
PP1 counter: PP1-alpha (human) inhibition in PP5 counter-screen; purified PP1alpha, OMFP fluorescence; inhibition, % at 6.7 µM; actives 0.9% (n = 320,000);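 active = inhibition above the mean inhibition of all tested compounds plus 3 SD, computed separately for each screening campaign, cut at about 15% in these data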
proKLK7 act: activators of human kallikrein-7 zymogen; P49862; activation, % at 7 µM; actives 0.9% (n = 370,000); purified proKLK7, EDANS-DABCYL substrate fluorescence; 100% is mature enzyme control, 0% vehicle;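 active = activation above the mean of all tested compounds plus 3 SD, computed per campaign excluding outliers beyond control limits, cut at about 13% in these data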
NR1D1 mod conf: Rev-erb alpha (human) modulation, hit confirmation. shares compounds with NR1D1 modulator. Rev-erb alpha FITC-DNA binding, fluorescence polarization, 90 min. activation, % at 25 µM. actives 61% (n = 3,000);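 active = activation at or above a set limit, or at least 3 SD above the negative control mean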;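 note: 0% = 35 nM protein with DMSO and 100% = 750 nM protein high control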
RORg DNA counter: counter-screen for Rev-erb alpha modulators: RORgamma DNA binding; actives 8% (n = 910); IC50, µM; purified RORgamma protein-FITC-DNA binding, fluorescence polarization; AID 1259320; shares compounds with NR1D1 modulator;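 active = Compounds whose fitted half-maximal concentration for disrupting protein-DNA binding is below 10 micromolar; the record names Rev-erb in its text, so the target is in doubt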
* marks the source's active call; other numbers are inactive results; i = inactive; . = not tested or not shown.

SMILES	JMJD2C inh	PG9 binder	NR1D1 modulator	PP5 primary	PP1 counter	proKLK7 act	NR1D1 mod conf	others
Cc1ccc(-n2nc(C(=O)c3ccccc3)n3c(=O)cc(-c4ccccc4)nc23)cc1	-10.3	2.2	48.9*	2.0	-2.1	-0.1	16.4
CCCC1(c2ccccc2)NC(=O)N(CC(=O)Nc2sc(-c3ccccc3)cc2C(=O)OCC)C1=O (centres undefined)	-13.9	-1.3	56.3*	-1.8	-3.3	-0.2	50.3*	RORg DNA counter=>40
Cc1cc(C)c2nc(SCC(=O)Nc3ccccc3N3CCOCC3)c(C#N)cc2c1	6.9	-0.7	65.0*	2.3	-4.6	-0.1	32.2*	RORg DNA counter=>40
Cc1cc(=O)oc2cc(NC(=O)c3cccc(F)c3)ccc12	1.9	2.3	49.5*	0.4	-3.1	-0.5	59.8*	RORg DNA counter=>40
O=C(CSc1ccccc1)Nc1ccc2c(c1)OCCO2	26.0	-1.7	-6.9	3.9	-3.1	-0.5	.
Cc1ccc(CNC(=O)c2ccc(N3CCC4(CC3)CC(c3cccc(Br)c3)=NO4)c(NC(=O)c3ccc(Br)cc3)c2)cc1	.	2.3	8.9	.	.	0.0	.
CC(=O)c1ccc(N2CCN(c3ccc4cc(S(=O)(=O)N5CCC(C)CC5)ccc4n3)CC2)cc1	3.1	-1.4	35.1*	-0.1	2.4	0.3	44.7*	RORg DNA counter=>40
COc1cc(NC(=O)c2cc(S(=O)(=O)N3CCCCC3)ccc2N2CCOCC2)cc(OC)c1	-5.7	-1.2	22.3*	1.2	-8.2	0.2	-5.9
COc1ccc(CNC(=O)CS(=O)(=O)Cc2nc(-c3cccc(OC)c3)oc2C)cc1	41.9	0.9	24.7*	-0.2	-2.4	0.4	22.4*
C=CCN1[C@H](C)COc2cc(N3CCCC3)ccc2S1(=O)=O	.	.	2.8	.	.	-0.1	.
Cc1nc(SCC(=O)NCc2ccco2)c2oc3ccccc3c2n1	0.6	-1.3	-4.9	-1.4	-4.3	-0.3	.
Nn1c(SCC(=O)Nc2cccc3ccccc23)nnc1-c1cc(-c2ccccc2)n[nH]1	.	.	-1.7	.	.	0.7	.
CN(CCOC(=O)c1cc2ccccc2o1)C1CN(Cc2cn(Cc3ccc([N+](=O)[O-])cc3)nn2)S(=O)(=O)C1 (centres undefined)	.	.	5.4	.	.	0.7	.
CCOc1ccc(C(=O)NCc2ccco2)cc1	-11.9	-2.8	-3.8	5.3	-1.2	0.0	.
Cc1cccc(-c2nnc3sc(-c4ccccc4)nn23)c1	5.4	-0.6	82.3*	1.1	-1.9	0.4	135.4*
Cc1ccc(Oc2nccc(-c3ccc(Cl)cc3)n2)cc1	-9.5	0.7	47.1*	0.8	0.9	0.2	45.6*	RORg DNA counter=>40
CCOC(=O)[C@@]12CCC3=C1N(CCC3)C(=O)[C@H](CC(=O)NCC1CCCCC1)C2	.	.	4.2	.	.	-0.1	.
COC(=O)C1=CN(c2ccc(N3CCOCC3)cc2)C(N)=C(C#N)C1c1cccc(F)c1 (centres undefined)	.	0.2	24.0*	.	.	0.2	8.4
Nc1nc2c(ncn2[C@@H]2O[C@H](C(=O)N[C@H](Cc3ccccc3)C(=O)NCCCc3ccccc3)[C@@H](O)[C@H]2O)c(=O)[nH]1	.	-3.0	2.9	.	.	-0.1	.
O=C(Cn1cc(C(F)(F)F)cc(Cl)c1=O)Nc1cc(Cl)cc(Cl)c1	5.7	4.5	58.6*	0.5	-1.5	-0.5	26.8*
Cc1ccccc1/C=C1\SC(=S)N(/N=C/c2cc([N+](=O)[O-])ccc2O)C1=O	-3.6	-2.2	21.6*	1.9	2.1	0.6	3.7
COc1ccccc1Oc1ccc2c(c1)C(=O)N(c1ccc(Br)c3cccnc13)C2=O	2.9	1.3	38.7*	2.3	-3.7	0.4	22.2*
CN(C)c1ccc(C=C2SC(=S)NC2=O)cc1	.	-15.7	47.7*	.	.	0.4	35.1*	RORg DNA counter=>40
CCN1Cc2nnn(Cc3ccccc3)c2-c2cc(F)ccc2S1(=O)=O	.	.	1.6	.	.	0.4	.
COC(=O)C1=C(C)N(Cc2cccc(C(F)(F)F)c2)C(=NCc2ccc3c(c2)OCO3)NC1c1ccc(Cl)cc1 (centres undefined)	.	3.1	-2.5	.	.	1.5	.
CS(=O)(=O)c1ccc2nc(NC(=O)c3cc(-c4ccccc4)nn3-c3ccccc3)sc2c1	5.2	0.1	42.4*	0.0	-1.5	-1.0	18.8*
